Data on 66 molecules can be found in PubChem BioAssay AID504832 (National Center for Advancing Translational Sciences (NCATS), 2011).

The whole screen tested about 310,000 compounds, of which about 18,000 (5.8%) were called active. About 22% were inconclusive and are not listed. The call rests on the fitted dose curve; in most records, active means well fitted inhibition curve with a large enough effect; inconclusive means small, poorly fitted or top-dose-only effect, or another doubt; inactive means no such curve, though single readings can be large or run the other way. The entries come from a sample that favours actives as a whole. Where a call stands in place of a potency, no number is given.
Potency means the concentration at half of the fitted maximal effect.

A short description of this test: Primary qHTS for delayed death inhibitors of the malarial parasite plastid, 48 hour incubation. The conditions noted are these: P. falciparum luciferase growth in erythrocytes; series mostly up to 28.7 µM. An excerpt: The goal of this screen is to discover new antimalarial compounds that act by inhibiting the development of the apicoplast in the malarial parasite Plasmodium falciparum. The biochemical processes that make this organelle essential for erythrocytic stage parasites are not well understood. However, antibiotics such as azithromycin and tetracycline, which target the apicoplast translational machinery, have a potent antimalarial effect.
We have developed a cell-based assay that measures parasite growth based on the expression of an integrated copy of a firefly luciferase reporter. To detect small molecules that cause this "delayed death" phenotype, erythrocytes infected with the luciferase-expressing parasites were incubated with compounds for either one or two generations, corresponding to 48 and 96 hours, respectively. Compounds that inhibit parasite growth in the second generation, but not the first, should be enriched in antimalarials that target the apicoplast. Growth inhibition is detected by a decrease in luciferase activity.
Assay Provider: David Fidock and Eric Ekland, Columbia University
Keywords: NIH Roadmap, MLPCN, MLI, MLSMR, qHTS, NCGC, qHTS, malaria, luciferase, viability
Four microliters of culture medium (RPMI 1640 with 0.5% w/v Albumax (GIBCO), 24 mM sodium bicarbonate and 10 ug/mL gentamycin) were dispensed by a Multi-drop Combi into white solid 1536-well plates (Grenier) and 23 nL compound was added by a pin tool. Four microliters of infected erythrocytes (2% hematocrit, 0.1% parasitemia final concentration) in culture medium were dispensed and the plates incubated for 48 hours at 37 C in 5% CO2. Two microliters of luciferase detection reagent was added and luminescence was detected by a ViewLux (PerkinElmer) reader.
(qHTS replaces the single test concentration by a dilution series.)
On to `Cc1ccc(NC(=O)Nc2ccccc2)c(Br)c1`, for which the Potency result is “inactive”.
The same measure, in the same setting: the value for `COc1ccc(N2CCN(C(=O)c3ccccc3NC(=O)C3=C(C)OCCS3)CC2)cc1` was “inactive”; that for `COCCCNc1nc2c(-c3cccc(C)c3)nnn2c2ccc(Cl)cc12` was “inactive”.
Turning to `CC(=O)c1ccc(NC(=O)N[C@@H](Cc2ccccc2)C(=O)O)cc1`, the Potency entry was “inactive”.
Regarding `C#CCOCCOCCOCCNc1nc(N2CCN(C(=O)[C@H](CCCCN)n3cc(CCC(=O)O)nn3)CC2)nc(N2CCN(C(=O)[C@H](CCCCN)n3cc(CC(C)O)nn3)CC2)n1` (stereo partly specified), the Potency entry was “inactive”.
For the molecule `C=CC[n+]1c(-c2ccc(C)cc2)csc1NNC(=O)Nc1ccccc1`, the Potency is 11.7 µM (active).
Consider `CCC(=O)Nc1cccc(NC(=O)c2cccnc2)c1`, for which the Potency result was “inactive”.
On the same count and under the same terms, the value for `O=C(c1ccncc1)N1CCN(S(=O)(=O)c2cccc([N+](=O)[O-])c2)CC1` was “inactive”; that for `CC(Nc1nc(N2CCCC2)nc2ccccc12)c1ccccc1` (stereo unspecified) was 3.7 µM (active); that for `O=C(NCCC1=CCCCC1)c1ccc(-n2cncn2)cc1` was “inactive”.
On to `O=C(NCc1ccccc1)C1CCCN(S(=O)(=O)c2cccs2)C1` (stereo unspecified), for which the Potency result is “inactive”.
`C=CCNC(=S)N/N=C/c1ccc(OCc2ccccc2)cc1`: the Potency result is “inactive”.
In the case of `NC(=O)COC(=O)c1ccc2c(c1)C(=O)N(Cc1ccco1)C2=O`, the Potency result was “inactive”.
Regarding `COc1ccc(C(=O)NNC(=O)c2cc(C)[nH]n2)cc1`, the Potency entry is “inactive”.
For `Cc1cc(NCc2ccco2)n2c(nc3ccccc32)c1C#N`, the Potency was 4.15 µM (active).
Consider `CCOc1ccc(-n2c(SCC(N)=O)nnc2-c2ccco2)cc1`, for which the Potency entry is “inactive”.
Regarding `COc1cc(CCC(=O)N2CCN(c3ccccc3Cl)CC2)cc(OC)c1OC`, the activity change, negative = inhibition was 1.7% [at 0.00184 µM] (inactive).
As for `COc1ccc(-n2c(=S)[nH]c3sc4c(c3c2=O)CCc2ccccc2-4)cc1`, the Potency result was “inactive”.
For the molecule `COCCNC(=O)c1ccc2nc(Cc3ccc(OC)c(OC)c3)oc2c1`, the Potency result was “inactive”.
On to `O=c1ccc(S(=O)(=O)N2CCCC2)cn1Cc1nc(-c2ccccc2)no1`, for which the Potency entry was “inactive”.
The same measure, in the same setting: next, `CCCCNC(=O)C1CCCN(S(=O)(=O)c2ccc(S(=O)(=O)NCC(C)C)cc2)C1` (stereo unspecified): “inactive”; `Cc1ccc(S(=O)(=O)NCC(=O)Nc2ccc3c(c2)OCCO3)cc1`: “inactive”.
As to `CCN(CC)P(=O)(Oc1cccc(C)c1)N(CC)CC`, the Potency result is “inactive”.
In the case of `CC(C)(C)C(=O)Nc1ccc(-c2cn3cccnc3n2)cc1`, the Potency entry was “inactive”.
Regarding `COc1ccccc1NC(=O)COC(=O)c1ccccc1SCC(=O)N1CCCC1`, the Potency entry was “inactive”.
On the same count and under the same terms, the value for `CC(C)C(c1nnnn1Cc1ccccc1)N1CCC(C(N)=O)CC1` (stereo unspecified) was “inactive”; that for `CCCn1c(SCC(=O)N2CCc3ccccc32)nnc1-c1ccncc1` was “inactive”.
In the case of `C#CCOCCOCCOCCNc1nc(N2CCN(C(=O)[C@H](CCC(=O)O)n3cc(C(N)CO)nn3)CC2)nc(N2CCN(C(=O)[C@H](Cc3ccc(O)cc3)n3cc(C(N)[C@H](C)CC)nn3)CC2)n1` (stereo partly specified), the Potency result was “inactive”.
As to `CC(C)c1ccc(Nc2ncccc2C#N)cc1`, the Potency entry is “inactive”.
As to `CCOC(=O)N1CCN(C(=O)c2ccc3c(c2)N(Cc2ccc(C)cc2)CCS3)CC1`, the Potency is 13.1 µM (active).
Take `COc1ccc(C(=O)OCC(=O)Nc2ccc3[nH]c(=O)[nH]c3c2)c(OC)c1OC`: the Potency result was “inactive”.
Consider `O=C(N/C(=C\c1ccc([N+](=O)[O-])cc1)C(=O)N1CCOCC1)c1cccc(Br)c1`, for which the Potency result is “inactive”.
For `CN(Cc1cnccn1)C(=O)c1cc(COc2cccc(C(F)(F)F)c2)on1`, the Potency result was “inactive”.
Consider `C#CCOCCOCCOCCNc1nc(N2CCN(C(=O)CCCCCCCCCCNC(=O)Cn3cc(CCCCCN)nn3)CC2)nc(N2CCN(C(=O)CCCCCCCCCCNC(=O)[C@H](CO)n3cc(CCCSC)nn3)CC2)n1`, for which the Potency is 2.94 µM (active).
Still for that read-out and setting: next, `c1ccc(-c2noc(-c3cccs3)n2)nc1`: “inactive”; `COc1ccc(-c2nnc(SC(C)C#N)o2)cc1` (stereo unspecified): “inactive”.
Regarding `O=C(O)/C=C/c1ccc(OCCCF)cc1`, the Potency result is “inactive”.
`CCOC(=O)Cn1c(O)c(N=NC(=O)CNC(=O)Cc2ccccc2)c2ccccc21`: the Potency result is “inactive”.
On the same count and under the same terms, the value for `Cc1c(C)c2c(OCC(=O)NCCCO)cc3c(c2oc1=O)CCC(C)(C)O3` was “inactive”; that for `Cc1c(S(=O)(=O)N2CC(C)CC(C)C2)c(=O)n(C)c(=O)n1C` (stereo unspecified) was “inactive”; that for `C#CCOCCOCCOCCNc1nc(N2CCN(C(=O)CCCCCCCCCCNC(=O)[C@H]([C@@H](C)CC)n3cc(CCCCN=C(N)N)nn3)CC2)nc(N2CCN(C(=O)CCCCCCCCCCNC(=O)[C@H](CO)n3cc(CCCSC)nn3)CC2)n1` was 0.329 µM (active).
On to `O=C(NC1CCCC1)C(c1ccc(Cl)cc1)N(C(=O)c1csnn1)C1CC1` (stereo unspecified), for which the Potency result is “inactive”.
Regarding `O=C(/C=C\c1cn(-c2ccccc2)nc1-c1cccs1)N1CCOCC1`, the Potency entry is “inactive”.
Turning to `COc1ccc(-c2n[nH]c(C)c2-c2ccc(OC)c(OC)c2)c(O)c1`, the Potency is 13.1 µM (active).
In the case of `COc1ccccc1NC(=O)CSc1nc2sc3c(c2c(=O)n1-c1ccccc1)CCN(C)C3`, the Potency is 1.65 µM (active).
Regarding `CCC1=C(OC(=O)N(CC)CC)N2C(=O)OC(=NCC3CC3)[C@]2(C)[C@H]2C1=CC[C@H]1C(=O)N(CC(=O)OC)C(=O)[C@H]12`, the Potency result was “inactive”.
Turning to `CC(C)N(Cc1ccccc1)C(=S)Nc1ccc(OC(F)F)cc1`, the Potency entry is “inactive”.
For `CCN(CC)c1ccc(C2C3CCCCC3(O)CCN2CC(=O)Nc2ccccc2)cc1` (stereo unspecified), the Potency entry was “inactive”.
On the same count and under the same terms, next, `CCCCOC(=O)c1[nH]c(C)c(C(=O)OC)c1C`: “inactive”.
Same read-out and setting: the value for `O=C(O)[C@@H](S)[C@H](S)C(=O)O` was 4.26 µM (active); that for `Cc1ccc(C(=O)NCCc2nnc(SCC(=O)Nc3cccc(C(=O)O)c3)n2C)cc1` was “inactive”.
Consider `COc1cc(S(=O)(=O)Nc2ncn[nH]2)ccc1Cl`, for which the Potency entry was “inactive”.
In the case of `O=S(=O)(Nc1cc(S(=O)(=O)N2CCOCC2)ccc1N1CCCC1)c1cccs1`, the Potency result was “inactive”.
Regarding `C=C(C)COc1ccc(-c2n[nH]c(C)c2-c2ccccc2)c(O)c1`, the Potency is 1.85 µM (active).
With `CCN(c1ccccc1)S(=O)(=O)c1ccc(OCC(=O)N2CCCC2)cc1`, the Potency was 9.28 µM (active).
The same measure, in the same setting: the value for `CCC(C(=O)NCc1ccc(OC)cc1)n1nc(C)n2c(cc3occc32)c1=O` (stereo unspecified) was “inactive”.
For the molecule `COC(=O)c1ccc(CSc2nnc(N)s2)o1`, the Potency result is “inactive”.
Same read-out and setting: next, `O=S(=O)(c1ccc(F)cc1)N1CCN(C(=S)NCc2ccco2)CC1`: 1.47 µM (active); `C#CCOCCOCCOCCNc1nc(N2CCN(C(=O)[C@H](CCC(=O)O)n3cc(C(N)CO)nn3)CC2)nc(N2CCN(C(=O)[C@H](CCCCN)n3cc(C(N)[C@H](C)CC)nn3)CC2)n1` (stereo partly specified): “inactive”.
In the case of `CCC(=O)c1ccc(OCC(=O)Nc2ccc3nc(C)sc3c2)cc1`, the Potency entry is “inactive”.
The same measure, in the same setting: next, `COc1ccc(C2(C)NC(=O)N(CC(=O)c3ccc4c(c3)OCO4)C2=O)cc1` (stereo unspecified): “inactive”; `CCOC(=O)c1ccc(-c2ccc(C(=O)Nc3cccnc3)o2)cc1`: 2.62 µM (active).
Regarding `O=C(Nc1ccc(OCC(=O)N2CCOCC2)cc1)c1cc(F)c(F)cc1Cl`, the Potency entry was “inactive”.
`O=c1oc2ccc(C#CC3(O)CCCCC3)cc2cc1-n1cc(-c2ccsc2)nn1`: the Potency entry was “inactive”.
Take `Cc1ccc([N+](=O)[O-])cc1S(=O)(=O)N1CCCN(C)CC1`: the Potency result was “inactive”.
On to `COc1ccc(S(=O)(=O)NCc2ccc(C(=O)N(C)Cc3ccco3)cc2)cc1`, for which the Potency result is “inactive”.
